Experimental findings from PubChem BioAssay AID1645875 (National Center for Advancing Translational Sciences (NCATS), 2021) are described below.

Inconclusive results are not listed. Activity calls are given as the source filed them. Calls follow the shape of the dose curve; as a rule, active = well fitted inhibition curve with a large enough effect; inconclusive = small, poorly fitted or top-dose-only effect; inactive = no such curve, though single readings can be large or run the other way.

For the assay, the target named is N-terminal Xaa-Pro-Lys N-methyltransferase 1 (Homo sapiens) (UniProt Q9BV86). Kind of assay: Orthogonal qHTS for Inhibitors of N-terminal methyltransferase 1 (NTMT1): ThioGlo Assay. Conditions: NTMT1 SAHH-coupled ThioGlo fluorescence, 30 min; series mostly up to 84.5 µM. The source says: Assay Submitter (PI): Rong Huang Ph.D. Purdue University, West Lafayette, IN 47907 The N-terminal methytransferase 1 is the first methyltransferase that methylates protein alpha-N-amines and plays an important role in regulating cell mitosis, chromatin interactions and DNA repair. It is observed to be over-expressed in various cancer patient tissues like malignant melanoma and colorectal cancer tissues. Knockdown of NTMT1 in cancer cells causes cell mitotic defects and enhances sensitivity to DNA damaging chemotherapeutics. […] These critical cellular processes in which NTMT1 is implicated, coupled with emerging links to cellular dysfunction, strengthen the inference that NTMT1 is a compelling novel anticancer target. Progress have been made in understanding the molecular properties of NTMT1 and the biological consequences of protein alpha-N-terminal methylation, but there are no specific small molecule probes available for NTMT1 to fully characterize its MTase activity. To address this unmet need, a panel of assay is created and established to enable quantitative high-throughput screening (qHTS) for novel, potent, and selective small molecule NTMT1 inhibitors. Two orthogonal qHTS that use different reagents (ThioGlo vs. MTaseGlo) are developed for primary robotic screening against the NCATS chemical library of more than 400,000 small molecules. Identified inhibitors are reacquired, validated, and further characterized. […] Early Translation Branch (ETB) National Center for Advancing Translational Sciences (NCATS) National Institute of Health (NIH)
Materials: NTMT1 enzyme, substrate SPKRIA, control peptide RCC1-6 is provided by the Huang laboratory. MTaseGlo Assay: PROTOCOL TABLE; SEQUENCE No. (e.g., 1, 2, 3, etc.); […] (e.g., Cells, Incubation, Reagent, etc.); VALUE; DESCRIPTION 1; Enzyme; 3 uL; Dispense enzyme mixture (final concentrations of 125 nM NTMT1) into Greiner 1536-well black / solid bottom assay plate (Greiner Bio One, Monroe, NC). 2; Compounds; 23 nL; Compounds (at various concentration) and 1uM final concentration of RCC1-6 (SPKRIA) control were transferred via a Kalypsys Pin Tool (Wako USA) equipped with a 1536-slotted pin array (Wako Automation, Richmond, VA). 3; Incubation; 1 min; Incubate at room temperature. 4; Substrate; 1 uL; Dispense 1 uL of substrate solution (100uM SAM, 10uM SAHH, 15uM ThioGlo3 final concentration) was added to the wells bringing the final assay volume to 4uL. The assay plate was covered with metal lids. 5; Detection; Fluorescence; Initial fluorescence readout (background signal) was detected using the ViewLux microplate imager with an excitation filter of 340 nm and 450 nm emission filter. 6; Incubation; 30 min; Assay plates were incubation at room temperature in the dark. 7; Detection; Fluorescence; Final fluorescence readout was detected using the ViewLux microplate imager with an excitation filter of 340 nm and 450 nm emission filter. The data was normalized to the background fluorescence.

N-terminal Xaa-Pro-Lys N-methyltransferase 1 (Homo sapiens), sequence (Q9BV86 whole entry, looked up): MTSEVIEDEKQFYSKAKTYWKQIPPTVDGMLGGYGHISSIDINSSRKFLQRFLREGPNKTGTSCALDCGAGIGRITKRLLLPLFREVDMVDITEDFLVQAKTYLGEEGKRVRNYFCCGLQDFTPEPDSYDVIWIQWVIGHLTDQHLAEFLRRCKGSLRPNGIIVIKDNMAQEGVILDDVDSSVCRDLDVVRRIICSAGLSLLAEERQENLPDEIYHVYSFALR

With `C[N+](C)(C)CC#CCN1CCCC1=O`, the Potency was 1540 nM (active).
Then `NC(=O)CI`, with 6890 nM (active); and `C[N+]1(C)CCN(c2ccccc2)CC1`, with 2740 nM (active).
Then `C[N+]1(C)C2CCC1CC(OC(=O)c1c[nH]c3ccccc13)C2` (stereo unspecified), with 1940 nM (active); and `CN[C@@H]1C[C@@H](c2ccc(Cl)c(Cl)c2)c2ccccc21`, with “inactive”.
For the molecule `NC1CCc2cc(O)c(O)cc2C1` (stereo unspecified), the Potency was 10900 nM (active).
